WT yeast gro inh: growth inhibition of WT strain, primary screen, mitochondrial fusion inhibitor project, WT and mutant strains, chemical genetic. mitochondrial fusion phenotypic screen. AID 1362, 2008. 2.1% of 190,000 active. inhibition, % at 10 µM; in the data active means inhibition above about 58%; tested in S. cerevisiae
CHOP inh: inhibitors of CHOP promoter induction, primary screen, cell-based, unfolded protein response, luciferase reporter | CHO-K1 CHOP-promoter luciferase, tunicamycin-induced, 15-18 h | 3.8% of 220,000 active | inhibition, % at 10 µM;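 active means compounds that reduced the stress-induced luciferase reporter signal by more than about 70% of percent inhibition, limit read from the data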;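 further: 0% = tunicamycin plus vehicle and 100% = wells without tunicamycin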
Lmaj promast: Leishmania major promastigote growth inhibition, primary screen | Leishmania major promastigotes, resazurin fluorescence viability | inhibition, % at 10 µM | 9% of 200,000 active | AID 1063, 2008; in the data active means inhibition above about 50%;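 further: promastigotes grown with compound for 44 hours at 28 °C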
RAM network inh: inhibitors of the yeast RAM network, primary screen, dse1pr::URA3 reporter, 5-FOA selection. S. cerevisiae dse1pr::URA3 reporter, 5-FOA growth OD615, 2 d; analog-sensitive cbk1-as2 kinase mutant strain. inhibition, % at 50 µM. 1.8% of 190,000 active. AID 868, 2007;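 active means inhibition above a set limit, 3 SD over mean compound inhibition, cut at about 8.4% in these data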;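 further: 0% = DMSO-only wells with no growth and 100% = 10 µM 1-NA-PP1 full growth; inhibition rescues growth on 5-FOA so higher OD means more RAM inhibition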
* = called active by the depositor; . = not tested or not shown. A selection: hits, their analogues and other compounds. The true share with any hit is near 13%.

SMILES	WT yeast gro inh	CHOP inh	Lmaj promast	RAM network inh
CCOC(=O)N1CCC(NS(=O)(=O)c2ccc3c(c2)CCN3C(C)=O)CC1	3.5	73.0*	-2.7	0.1
CCNC(=S)Nc1ccc(Cl)c([N+](=O)[O-])c1	-13.1	9.7	2.5	0.6
O=C1c2ccc(Br)cc2C(=O)N1c1ccc(Cc2ccncc2)cc1	23.4	46.7	-2.4	0.1
COC(=O)c1ccc(NC(=O)CN2C(=O)CNC2=O)cc1	10.7	28.9	90.7*	-0.1
Clc1ccc(-n2ncc3c(N4CCCCCC4)ncnc32)cc1	0.4	83.9*	-4.2	2.9
Cc1cccc(-n2c(CCCN3C(=O)c4ccccc4C3=O)nc3ccccc3c2=O)n1	4.2	13.8	1.4	2.6
COC(=O)c1ccc(N=Cc2c(C(F)(F)F)[nH][nH]c2=O)cc1	-11.1	16.8	-1.7	3.4
Cc1ccc(NC(=S)N(Cc2cccc(Br)c2)CC2CCC(C(=O)O)CC2)cc1Cl (centres undefined)	64.0*	-1.3	0.3	3.4
COc1ccc(N=Cc2c(O)ccc3ccccc23)cc1	-3.3	79.5*	-4.8	-1.9
CCC(=O)NC1=C(C#N)C2(CCCC2)Cc2ccccc21	3.1	12.3	-0.8	2.0
Fc1cccc(Cc2noc(CN3CCCN(C4Cc5ccccc5C4)CC3)n2)c1	6.2	8.5	87.9*	-0.9
CC1CCc2cc(F)ccc2N1C(=O)CSc1nnc2c(n1)[nH]c1ccccc12 (centres undefined)	23.8	67.3	36.2	6.1
O=C1c2ccccc2C2=Nc3ccccc3SC(c3ccc(Cl)cc3)C12 (centres undefined)	82.7*	15.6	98.7*	5.8
COc1ccc(C(=O)CSc2n[nH]c(-c3ccncc3)n2)cc1[N+](=O)[O-]	-6.8	-7.7	56.0*	1.6
O=C1CC(c2ccc(Cl)c([N+](=O)[O-])c2)c2ccc3ccccc3c2N1 (centres undefined)	17.5	36.1	99.6*	3.2
CC(Oc1ccc(Cl)cc1Cl)C(=O)NCCN1CCOCC1 (centres undefined)	24.5	18.3	79.1*	1.0
COc1cccc(-c2cc(C(F)(F)F)nc(N3CCOCC3)n2)c1	19.9	73.6*	20.1	1.1
COc1cc(/C=C/C(C)=O)cc(OC)c1OC	-3.8	-52.0	41.9	3.6
Cc1ccccc1N=Nc1c(C)[nH]n(C(N)=S)c1=O	61.2*	48.4	52.8*	3.2
COc1cc(CNCCNC(=O)c2nonc2N)ccc1OCc1ccc(Cl)nc1	-15.1	2.9	34.5	-0.1
Cn1c(C(=O)N2CCC(C(=O)N3CCN(Cc4ccc5c(c4)OCO5)CC3)CC2)cc2sccc21	4.5	21.9	8.0	1.7
CC(C)=CC(=O)OCC(=O)Nc1cc(C)cc(C)c1	7.1	10.3	-1.6	2.3
O=C(CNCC1CCCCC1)Nc1ccc(OC(F)(F)F)cc1	30.6	90.6*	-9.0	-0.1
O=C(c1ccccc1)N1CCN(Cc2ccccc2Br)CC1	13.8	11.3	3.2	-0.5
CCCCOc1ccc(S(=O)(=O)NNC(=O)c2cc3ccccc3o2)cc1	7.7	54.9	-7.4	10.2*
SMILES	WT yeast gro inh	CHOP inh	Lmaj promast	RAM network inh
CCOCCN1CCN(c2c(CC)c(C)nc3cc(-c4cc(OC)cc(OC)c4)nn23)CC1	35.1	29.2	72.2*	0.6
Cc1ccccc1NC(=S)N=Nc1c(O)n(C)c2ccc(S(=O)(=O)N3CCOCC3)cc12	56.5	-48.2	-3.9	2.5
CC(C)c1ccccc1OCC(=O)NC1CCCc2ccccc21 (centres undefined)	60.8*	75.5*	4.5	2.5
O=c1cc(N2CCCCC2)c(-c2ccccc2)nn1Cc1ccccc1	75.8*	84.8*	12.8	1.1
CC1CCc2c(sc(NC(=O)COC(=O)c3ccc(O)cc3)c2C#N)C1 (centres undefined)	96.5*	46.4	-5.1	3.7
O=C(NC1CCCc2ccccc21)C1CCN(c2nnc(-n3cccc3)s2)CC1 (centres undefined)	1.6	-7.4	-3.0	-0.7
Cc1csc2c(N(C)CCO)ncnc12	.	4.1	.	.
COC(=O)N/N=C/c1cn(Cc2ccccc2Cl)c2ccccc12	-24.9	63.4	75.4*	-0.3
S=c1[nH]nc(COc2cccc(Cl)c2)n1Cc1ccccc1	73.3*	4.7	-3.0	4.1
C/C(CC(=O)Nc1ccc(OCc2ccccc2)cc1)=N\NC(=O)C(=O)Nc1cccc(C)c1	-18.2	93.9*	13.2	-0.4
Cc1ccc(C)c(C(=O)N(Cc2nc(-c3ccc(Cl)cc3)no2)C(C)C)c1	69.9*	17.7	3.1	5.1
CCO[C@H]1OC(C(=O)Nc2ccccc2)=C[C@@H](c2csc3ccccc23)[C@@H]1CCCO	71.6*	7.6	58.2*	5.8
CCOc1ccc(CCN2C(=O)C(=O)N([C@H](CCCN(C)Cc3ccccc3)CNCc3ccccc3)C[C@@H]2C(C)C)cc1	.	2.7	.	.
CCOc1nc(-c2ccncc2)nc2ccccc12	18.8	34.1	5.6	2.1
CCN(CC)c1ccc(/C=C2\CCC(/C=N/NC(=O)c3ccc(=O)n(C)c3)=C2N2CCOCC2)cc1	-12.0	26.3	9.5	1.1
CC(=O)/C(=C/Nc1ccc(Oc2ccccc2)cc1)c1ccccc1	60.6*	25.8	-5.7	4.8
N#CCN1CCC2(O)CCCCC2C1c1ccc2c(c1)OCO2 (centres undefined)	.	4.4	.	.
Cc1cc(S(=O)(=O)n2ccnc2)c(Cl)cc1Cl	-12.0	10.2	-3.4	0.3
Cc1cccc(-n2c(-c3cccc([N+](=O)[O-])c3)nc3nc4ccccc4nc32)c1	9.4	66.3	-5.4	3.7
CN(/N=C/c1ccncc1)c1cnc2ccccc2n1	-3.7	1.9	14.0	-1.2
N#Cc1c(-c2ccc(F)cc2)cc(-c2cccnc2)nc1N	0.4	88.2*	-3.6	3.2
C/C(=C(\C#N)C(=O)NCCN1CCOCC1)N(C)C	16.8	28.8	-8.3	2.0
COC(=O)N/N=C/c1cc(C)n(-c2cccc3ccccc23)c1C	-2.1	21.1	67.1*	1.2
Cc1ccccc1NCC(=O)N/N=C/c1ccc([N+](=O)[O-])cc1	7.0	-12.7	0.6	4.5
Cc1cc(C)nc(SCC(=O)OCN2C(=O)c3ccccc3C2=O)n1	-0.6	25.5	1.6	-0.3
SMILES	WT yeast gro inh	CHOP inh	Lmaj promast	RAM network inh
Cc1cc(C)nc(/N=C2\NC(=O)CC(C(=O)O)N2c2ccc(C)c(C)c2)n1 (centres undefined)	-7.1	-7.9	-2.6	6.0
CCOC(=O)N1CCN(c2ncc(C(F)(F)F)cc2Cl)CC1	18.1	39.3	-0.9	-0.4
CCCn1c(C)cc(C(=O)COc2ccc(-c3nnco3)cc2)c1C	-4.9	16.7	-2.6	-1.5
CCN(CC)CCOC(=O)c1ccc(NC(=O)C(C)NC(=O)C23CC4CC(CC(C4)C2)C3)cc1 (centres undefined)	-6.6	28.8	15.6	-0.4
CC1CCN(S(=O)(=O)c2ccc3c(c2)oc(=O)n3CC(=O)NCc2ccc3c(c2)OCO3)CC1	15.1	83.3*	-5.5	2.4
CCCCCC1CCC(c2n[nH]c(=S)n2C)CC1 (centres undefined)	65.1*	95.2*	9.8	3.5
Cc1cc(Cl)ccc1OCC(=O)n1cc(C(=O)c2cc(Cl)ccc2O)cn1	-9.4	76.9*	-12.2	4.9
